HT1080 IDH1KD tx: HT-1080 IDH1 knockdown cell toxicity (counter line); actives 2% (n = 360,000); HT-1080 IDH1 knockdown viability, ATP luminescence, 48 h; Potency, µM (series often up to 46.1 µM), without a hit: top-dose activity, negative = toxicity, hits mostly cytotoxic;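 note: potency is the fitted concentration of half-maximal effect; 0% = DMSO wells and -100% = cell-free medium wells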
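Using the IDH1-knockdown HT-1080 line run in the same batch and compound series as the NT line, viability after 48 h at 37 °C was determined by CellTiter-Glo luminescence and expressed as % activity.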
HT1080-NT tox: kills 2HG-producing HT-1080-NT fibrosarcoma cells; actives 1.6% (n = 360,000); AID 686970; HT-1080-NT fibrosarcoma viability, CellTiter-Glo ATP luminescence, 48 h; Potency, µM (top dose mostly 46.1 µM), for inactives: top-dose activity, negative = less viability, most hits filed as cytotoxic;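 note: NT is the 2HG producing partner of a matched IDH1 knockdown line; potency is the fitted concentration of half-maximal effect; 0% = DMSO-treated cells and -100% = media-only wells without cells; nearly all actives have a fitted effect of over 55% in size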
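Luminescent CellTiter-Glo readout after 48 hours of compound exposure at 37 degrees C defined viability of HT-1080-NT cells. Activity was normalized to DMSO wells and cell-free media wells; concentration-response curves were fitted and assigned curve classes.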
uPA generation: cell surface uPA generation inhibition | cell surface uPA generation assay, qHTS | Potency, µM (series often up to 38.3 µM), for inactives: at the top dose activity change, negative = inhibition, most hits filed as inhibitors | actives 0.31% (n = 330,000) | AID 540303; active = well fitted inhibition curve with a large enough effect; inconclusive = small, poorly fitted or top-dose-only effect; inactive = no such curve, though single readings can be large or run the other way; tested in mouse RAW 264.7 cells; note: potency is the fitted concentration of half-maximal effect; nearly all actives have a fitted effect of over 55% in size
DT40 TDP1 no CPT: qHTS for Inhibitors of human tyrosyl-DNA phosphodiesterase 1 (TDP1): qHTS in cells in absence of CPT; AID 686978, 2013; Potency, µM (top dose mostly 46.2 µM), inactives show top-dose activity change, negative = growth inhibition, hits mostly inhibitors; DT40 Tdp1-/- hTDP1 cells, no CPT, ATP luminescence, 48 h; actives 15% (n = 420,000); note: potency is the fitted concentration of half-maximal effect; nearly all actives have a fitted effect of over 55% in size
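Cells were dispensed at 400 per well, compounds added by pin tool, plates incubated ≥48 hr at 37 °C, then CellTiter-Glo added for 30 min at room temperature before luminescence reading. Line: DT40 Tdp1-/- complemented with hTDP1; camptothecin omitted.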
IL-1B inflam inh: inhibitors of inflammasome signaling (IL-1 beta secretion) | THP-1 LPS/ATP IL-1B secretion, AlphaLISA, 16 h; hits give low values | activity change, % at 57.5 µM | actives 4.7% (n = 360,000); in the data active = activity change below about -50%; inconclusive = mostly about -30% to -49%
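THP-1 cells pretreated 1 hr with compounds (up to 57.5 uM final), then stimulated with LPS (250 ng/mL final) plus ATP (1.25 mM final); secreted IL-1B measured by AlphaLISA after 16 hr, decreased signal indicating inhibition.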
TDP1 cell CPT: DT40-hTDP1 cell growth loss with CPT; chicken DT40 Tdp1-/-;hTDP1 cells + 20 nM CPT, ATP luminescence, 48 h; Potency, µM (titrated, usually from 46.2 µM), inactives show at the highest dose activity change, negative = growth inhibition, hits mostly inhibitors; actives 12% (n = 420,000); AID 686979; note: potency is the fitted concentration of half-maximal effect; nearly all actives have a fitted effect of over 55% in size
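Chicken DT40 Tdp1-/- cells complemented with human TDP1, 400 cells/well, exposed to compounds plus 20 nM camptothecin for at least 48 h at 37 C; viability read as ATP content by CellTiter-Glo luminescence.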
* marks the source's active call; other numbers are inactive results; [ ] = dose if it differs, or a comment. An excerpt weighted towards active compounds, which were near 19% of everything screened. Unless noted, calls come from the whole dose curve; as a rule, active = well fitted curve in the direction sought with a large enough effect; inconclusive = small, poorly fitted or top-dose-only effect, or another doubt; inactive = no such curve, though single readings can be large; an effect the other way counts as inactive or inconclusive. Unless noted, % is set by controls: 0 for no effect and ±100 for the full control effect.

For COc1ccccc1NC(=O)Nc1ccnn1C1CCN(C(=O)C2CCOC2)CC1 (configuration not stated) the results were HT1080 IDH1KD tx -1%, HT1080-NT tox -1%, DT40 TDP1 no CPT -5%, IL-1B inflam inh 18 and TDP1 cell CPT -2%.
Screening CCC(c1nnnn1Cc1ccc2c(c1)OCO2)N1CCN(c2ccc(OC)cc2)CC1 (configuration not stated) returned HT1080 IDH1KD tx -13%, HT1080-NT tox -6%, uPA generation -5%, DT40 TDP1 no CPT inconclusive, IL-1B inflam inh inconclusive and TDP1 cell CPT 26µM*.
For O=C1/C(=C\c2cccnc2)SC(=S)N1C1CCS(=O)(=O)C1 (configuration not stated) the results were HT1080 IDH1KD tx inconclusive, HT1080-NT tox -27%, DT40 TDP1 no CPT 18µM*, IL-1B inflam inh -79* and TDP1 cell CPT 3.7µM*.
`Cc1cccc(C)c1NC(=O)C(c1ccnc2ccccc12)N1CCN(CCN(C)C)CC1` (configuration not stated) gave HT1080 IDH1KD tx 0%, HT1080-NT tox -12%, DT40 TDP1 no CPT 5.2µM*, IL-1B inflam inh 39 and TDP1 cell CPT 4.6µM*.
For COc1ccc(C)cc1NC(=O)Cc1c(C(=O)O)c(C)cn1C the results were DT40 TDP1 no CPT -2% and TDP1 cell CPT 9%.
Screening O=C(NC(=S)NNC(=O)c1ccccc1O)c1cccnc1 returned HT1080 IDH1KD tx -21%, HT1080-NT tox -1%, uPA generation 0%, DT40 TDP1 no CPT 21µM*, IL-1B inflam inh 0 and TDP1 cell CPT inconclusive.
`COc1cc(=O)n2c(c1C(=O)NCc1ccc3c(c1)OCO3)CCN(C(=O)c1ccc(C)cc1)CC2` gave DT40 TDP1 no CPT -3% and TDP1 cell CPT 6%.
For O=C(N/N=C/c1cccnc1)c1ccccc1Br the results were HT1080 IDH1KD tx 8%, HT1080-NT tox -4%, uPA generation 2%, DT40 TDP1 no CPT -2%, IL-1B inflam inh 22 and TDP1 cell CPT 6%.
O=C(NC(Nc1nc2ccc([N+](=O)[O-])cc2s1)(C(F)(F)F)C(F)(F)F)c1cccnc1 was read as HT1080 IDH1KD tx 13µM*, HT1080-NT tox 9.2µM*, uPA generation inconclusive, DT40 TDP1 no CPT 2.3µM*, IL-1B inflam inh -70* and TDP1 cell CPT 3.7µM*.
CCSc1nc(C)cc(C)c1S(=O)(=O)c1ccccc1C was read as HT1080 IDH1KD tx -12%, HT1080-NT tox 0%, uPA generation 1%, DT40 TDP1 no CPT 21µM*, IL-1B inflam inh 6 and TDP1 cell CPT inconclusive.
`COc1ccc(Nc2ncnc3scc(-c4ccc(OC)cc4)c23)cc1` gave HT1080 IDH1KD tx inconclusive, HT1080-NT tox inconclusive, uPA generation -13%, DT40 TDP1 no CPT 4.6µM*, IL-1B inflam inh 0 and TDP1 cell CPT 2.9µM*.
`O=C(NCc1cccnc1)C1CCC(c2ccc(Cl)cc2)CC1` (configuration not stated) gave HT1080 IDH1KD tx -16%, HT1080-NT tox inconclusive, uPA generation 0%, DT40 TDP1 no CPT 16µM*, IL-1B inflam inh -24 and TDP1 cell CPT inconclusive.
COc1ccc(S(=O)(=O)N(C)CC(=O)N2CCN(c3ccc(F)cc3)CC2)cc1OC was read as HT1080 IDH1KD tx -2%, HT1080-NT tox 2%, DT40 TDP1 no CPT 22µM*, IL-1B inflam inh -3 and TDP1 cell CPT inconclusive.
O=C(/C=C/c1ccccc1Cl)Nc1ccncc1 was read as HT1080 IDH1KD tx 1%, HT1080-NT tox 4%, uPA generation -4%, DT40 TDP1 no CPT inconclusive, IL-1B inflam inh -22 and TDP1 cell CPT inconclusive.
O=C1N[C@@H](Cc2cn(S(=O)(=O)c3ccc([N+](=O)[O-])cc3)c3ccccc23)C(=O)N[C@H]1Cc1ccccc1 was read as HT1080 IDH1KD tx -10%, HT1080-NT tox -14%, uPA generation -21%, DT40 TDP1 no CPT inconclusive, IL-1B inflam inh -23 and TDP1 cell CPT 21µM*.
`Cc1c(C)c2ccc(OCC(=O)Nc3ccccc3C(N)=O)cc2oc1=O` gave HT1080 IDH1KD tx 8%, HT1080-NT tox 13%, uPA generation -3%, DT40 TDP1 no CPT 0%, IL-1B inflam inh 0 and TDP1 cell CPT 7%.
`Cc1ccc(N/N=C(\C#N)C(=O)c2ccsc2)cc1` gave HT1080 IDH1KD tx inconclusive, HT1080-NT tox inconclusive, uPA generation 2%, DT40 TDP1 no CPT inconclusive, IL-1B inflam inh 28 and TDP1 cell CPT inconclusive.
For O=C(CCc1nc(-c2ccccc2F)no1)NCCN1CCN(Cc2ccccc2)CC1 the results were HT1080 IDH1KD tx -9%, HT1080-NT tox -2%, uPA generation 4%, DT40 TDP1 no CPT inconclusive, IL-1B inflam inh 10 and TDP1 cell CPT 18µM*.
For COc1ccc(C(C)=O)c(OCC(=O)NCCC2=CCCCC2)c1 the results were HT1080 IDH1KD tx -1%, HT1080-NT tox 9%, DT40 TDP1 no CPT 0.58µM*, IL-1B inflam inh 1 and TDP1 cell CPT -75%.
`O=C1CCCc2oc3c(c21)CCCC3` gave HT1080 IDH1KD tx 2%, HT1080-NT tox -1%, uPA generation 2%, DT40 TDP1 no CPT -9%, IL-1B inflam inh 0 and TDP1 cell CPT 28%.
OC(c1cccnc1)c1nc(-c2cccc(F)c2)cs1 (configuration not stated) was read as HT1080 IDH1KD tx 6%, HT1080-NT tox 1%, DT40 TDP1 no CPT inconclusive, IL-1B inflam inh -11 and TDP1 cell CPT inconclusive.
`COc1ccc(NC(=O)C(c2ccc(C#N)cc2)n2c(=O)c(-c3cc4ccccc4[nH]3)nc3ccccc32)cc1` (configuration not stated) gave HT1080 IDH1KD tx inconclusive, HT1080-NT tox -29%, DT40 TDP1 no CPT 15µM*, IL-1B inflam inh 12 and TDP1 cell CPT 21µM*.
Screening O=C(c1ccco1)N1C(=O)c2cccc3cccc1c23 returned HT1080 IDH1KD tx 12%, HT1080-NT tox 22%, uPA generation 1%, DT40 TDP1 no CPT 18µM*, IL-1B inflam inh 0 and TDP1 cell CPT 12µM*.
`CNC(=O)/C(C#N)=C/c1c(N(Cc2ccccc2)Cc2ccccc2)nc2ccccn2c1=O` gave HT1080 IDH1KD tx 0%, HT1080-NT tox 4%, uPA generation -16%, DT40 TDP1 no CPT 16µM*, IL-1B inflam inh inconclusive and TDP1 cell CPT 16µM*.
`CCOC(=O)C1CCN(CC(=O)Nc2cc(S(=O)(=O)N3CCCCC3)ccc2Cl)CC1` gave HT1080 IDH1KD tx -12%, HT1080-NT tox -13%, uPA generation -19%, DT40 TDP1 no CPT 21µM*, IL-1B inflam inh -7 and TDP1 cell CPT 21µM*.
`COc1cccc(N2CCN(Cc3nc4ccccc4c(=O)[nH]3)CC2)c1` gave HT1080 IDH1KD tx 2%, HT1080-NT tox -1%, uPA generation 2%, DT40 TDP1 no CPT inconclusive, IL-1B inflam inh 9 and TDP1 cell CPT 1%.
CCc1cc2cc(C)cc(C)c2nc1SCC(=O)Nc1cc(C)on1 was read as HT1080 IDH1KD tx -17%, HT1080-NT tox 1%, uPA generation -4%, DT40 TDP1 no CPT 23%, IL-1B inflam inh 20 and TDP1 cell CPT -6%.
COCCCn1cc(CN2CC(N3CCN(Cc4cccc(C)c4)CC3)CS2(=O)=O)nn1 (configuration not stated) was read as HT1080 IDH1KD tx 6%, HT1080-NT tox 0%, DT40 TDP1 no CPT -5%, IL-1B inflam inh 0 and TDP1 cell CPT 0%.
